A selection: hits, their analogues and other compounds. The true share with any hit is near 6.1%.
DRD3 agonist – agonists of human D3 dopamine receptor; P35462; D3R DiscoveRx beta-arrestin cells, luminescence, 90 min; max activation, %; hit rate 0.58% among 410,000; in the data active means max activation above about 30%
Target sequence (P35462 whole entry, looked up): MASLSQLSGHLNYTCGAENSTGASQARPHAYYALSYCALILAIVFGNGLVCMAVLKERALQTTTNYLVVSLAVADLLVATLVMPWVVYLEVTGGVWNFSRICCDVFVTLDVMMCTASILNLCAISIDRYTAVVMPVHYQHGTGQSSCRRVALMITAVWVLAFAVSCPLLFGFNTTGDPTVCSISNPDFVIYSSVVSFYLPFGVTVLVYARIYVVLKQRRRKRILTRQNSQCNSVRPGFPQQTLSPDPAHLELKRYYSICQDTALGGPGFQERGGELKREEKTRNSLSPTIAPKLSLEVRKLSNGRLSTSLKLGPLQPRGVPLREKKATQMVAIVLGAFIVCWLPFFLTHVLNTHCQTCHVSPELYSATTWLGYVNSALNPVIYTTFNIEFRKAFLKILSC
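Cells at 1500/well, incubated overnight, then treated with pinned compounds (dopamine as control) for 90 min at 37 degrees C. DiscoveRx reagent added for 30 - 60 minutes at room temperature; luminescence read.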
D1 antag – blocks dopamine activation of the human D1 receptor; P21728; HEK293 TREx D1 cells, calcium flux, dopamine EC80; stronger effect = lower value; activity change, negative = inhibition, % at 10 µM; hit rate 3.2% among 360,000; in the data active means activity change below about -30%
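Tetracycline-induced HEK293 T-REx cells with force-coupled D1 receptor were loaded with a no-wash calcium dye. Compound was added after a 10 s baseline and read kinetically for 180 s; EC80 dopamine was then added and calcium flux followed another 180 s.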
D1 PAM – potentiators of human D1 dopamine receptor | P21728 | AID 504651 | HEK293 TREx D1 cells, calcium flux, dopamine EC20 potentiation | hit rate 0.036% among 360,000 | potentiation, % at 10 µM; in the data active means potentiation above about 30%
D1 ag – activates the human D1 dopamine receptor; HEK293 T-REx D1 cells, calcium flux, agonist mode; activation, % at 2 µM; AID 504660; P21728; hit rate 1% among 360,000; in the data active means activation above about 30%
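Agonism was scored from calcium flux recorded over 180 s (1 read/s) after pintool compound addition, following a 10-cycle baseline. Cells were inducible force-coupled HEK293 TREx D1, plated overnight at 30 C and loaded with no-wash calcium dye.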
ERG-DNA inh – inhibitors of human ERG Ets domain-DNA interaction; hit rate 0.028% among 370,000; P11308; AID 624246; fluorescence polarization, His-ERG Ets domain / labelled DNA; Potency, µM (highest dose often 76.9 µM), usual class: inhibitors; active means well fitted inhibition curve with a large enough effect in the polarisation, with a control signal flat; inconclusive means small, poorly fitted or top-dose-only effect, or effect the other way, or a change in a side signal; inactive means no such curve, though single readings can be large or run the other way; the % refers to the polarisation;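 further: polarization taken with two DNA probes labelled with fluorescein and Texas red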
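His-tagged ERG Ets domain (1 uM in the protein solution; 300mM KCl, 50mM Tris-HCl, 1mM EDTA, 1mM DTT, pH 7.5) received compound, then a probe mix of 5 nM fluorescein-DNA and 100nM Texas-615-DNA. Fluorescence polarization was read for both dyes.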
DRD3 antagonist – blocks the human D3 dopamine receptor; D3R cells, DiscoveRx beta-arrestin luminescence, antagonist mode; stronger effect = lower value; max response, negative = inhibition, %; hit rate 2.5% among 360,000; in the data active means max response below about -50%; inconclusive means no clear call, values can overlap the other calls
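Cells expressing the human receptor were seeded at 1500 cells/well, incubated overnight at 37 degrees C in 5% CO2, then exposed to library compounds with dopamine controls for 90 minutes at 37 degrees C before luminescent detection.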
Each line names hits and unclear results; the compound was inactive in the other large screens.

COc1ccc(C(CNC(=O)c2ccc(C)c(S(=O)(=O)N3CCCCC3)c2)N2CCCC2)cc1 (stereo unspecified)	none (no result: D1 antag, D1 PAM, D1 ag)
COc1ccc(CNC(=O)Cc2coc3ccc(C)cc23)cc1	D1 antag -35 (no result: DRD3 antagonist)
Cn1c(C(C(=O)NCC2CCCO2)N(CCc2ccccc2)C(=O)Cn2nnc3ccccc32)nc2ccccc21 (stereo unspecified)	ERG-DNA inh inconclusive
COc1ccc(Cl)cc1NC(=O)N1CCC(C)CC1	none
COc1ccc(S(=O)(=O)c2nnn(-c3ccccc3F)c2C)cc1	ERG-DNA inh inconclusive (no result: DRD3 antagonist)
CCCCCC(=O)N/N=C/c1cc(Br)c(O)c(OC)c1	D1 antag -39
O=C(Nc1cc(Cl)cc(Cl)c1)N1CCCN(Cc2ccccc2)CC1	DRD3 antagonist -80
C[C@@H]1CN([C@H](C)CO)C(=O)CCCn2cc(nn2)CO[C@H]1CN(C)C(=O)Nc1ccnc(N2CCOCC2)c1	none (no result: D1 antag, D1 PAM, D1 ag, ERG-DNA inh)
CCOc1cc(C2NC(=O)c3c(sc4c3CCN(C)C4)N2)ccc1OC(=O)c1ccccc1Cl (stereo unspecified)	D1 ag 35.3, ERG-DNA inh inconclusive (no result: DRD3 antagonist)
O=[N+]([O-])c1ccccc1S(=O)(=O)N1CCN(C2CCCC2)CC1	DRD3 antagonist -59
COc1cccc(N2CCN(C(=O)Cn3c(=O)oc4ccccc43)CC2)c1	none
COc1ccc(Br)c(C(=O)Nn2c(C)nc3ccccc3c2=O)c1	none (no result: ERG-DNA inh)
Cc1ccc2c(c1)C(=O)C(=O)N2Cc1ccc(C(F)(F)F)cc1	DRD3 antagonist -50.8 (no result: D1 antag, D1 PAM, D1 ag)
Cc1cc(C)cc(NC(=O)CCCN2C(=O)C(c3ccccc3)Oc3cccnc32)c1 (stereo unspecified)	none
Cc1nn(CCc2nn[nH]n2)c2nc(C(F)(F)F)cc(C(F)(F)F)c12	none
CN1CCN(c2ccc(-c3cc(NC=O)c4ncc(-c5ccccc5)n4c3)cc2)CC1	DRD3 antagonist -54 (no result: D1 antag, D1 PAM, D1 ag, ERG-DNA inh)
CCOC(=O)C(CC)(CCC(=O)OC)c1csc(Nc2ccccc2O)n1 (stereo unspecified)	none (no result: DRD3 agonist, ERG-DNA inh, DRD3 antagonist)
COc1ccc(/C=N/NC(=O)c2cccc(Br)c2)cc1CN1CCOCC1	none
COc1ccc(OCc2cc(C(=O)N(C)Cc3nccn3C)no2)c2ccccc12	D1 antag -40
O=C(NCc1ccco1)C1CCCCN1S(=O)(=O)c1ccc(F)cc1 (stereo unspecified)	D1 antag -39
CCOC(=O)C1(CC2CC2)CCN(S(=O)(=O)/C=C/c2ccccc2)CC1	D1 antag -80
CSc1ccccc1C(=O)NC1CC2CCC1C2 (stereo unspecified)	DRD3 antagonist inconclusive
C#CCN(C[C@@H]1[C@@H](OC(=O)NC2CCCC2)[C@@H](OC(=O)NC2CCCC2)Cn2c(=O)ccc(=O)n21)S(=O)(=O)c1ccc(C)cc1	DRD3 antagonist -64 (no result: D1 antag, D1 PAM, D1 ag, ERG-DNA inh)
N#Cc1cc(C(=O)c2ccccc2O)cn(-c2nccs2)c1=O	D1 ag 553
O=C(Nc1cccc([N+](=O)[O-])c1)Nc1cccc([N+](=O)[O-])c1	D1 antag -45.4, D1 ag 37.4
O=C(NCC(c1ccco1)N1CCCC1)c1cc2ccccc2s1 (stereo unspecified)	DRD3 antagonist -59
O=C(Nc1ccc([N+](=O)[O-])cc1)Nc1ccc(Cl)cc1F	none
Cn1c(Cn2nnc3ccccc32)nnc1SCC(=O)N1c2ccccc2CCc2ccccc21	none
Cc1ccc(Cn2c(SCCN3CCCCC3)nc3c2c(=O)[nH]c(=O)n3C)cc1	D1 antag -43.1
COc1ccc(CN2CC(C(=O)NCCc3ccc(C)cc3)CC2=O)cc1 (stereo unspecified)	D1 antag -47.4
O=Cc1ccc(-c2ccc(F)cc2)o1	none
NS(=O)(=O)c1ccc(CCNCc2cc(Br)ccc2OCc2ccccc2)cc1	D1 antag -34, D1 ag 34
N/C(=N\OC(=O)c1cccc(Cl)c1)c1ccccn1	D1 antag -38
CCCN(Cc1nnc(-c2cccs2)o1)C(=O)c1cc(S(=O)(=O)N2CCOCC2)ccc1C	none (no result: D1 PAM)
CCN(CC)CCNC(=O)c1cc([N+](=O)[O-])c(N(C)C)cc1OC	DRD3 antagonist -93
CCOC(=O)c1sc(NC(=O)/C=C/c2ccc(OCC)cc2)c(C(=O)OCC)c1C	none (no result: DRD3 antagonist)
COCCNC(=O)c1cccc(OC2CCN(Cc3ccc(C(C)C)cc3)CC2)c1	DRD3 antagonist inconclusive

Source: PubChem
